This is a sample that favours compounds with a hit; in the whole collection about 3.2% have one here.
TRb SRC2 PPI: TRbeta-SRC2 interaction inhibition. P10828. Potency, µM (highest dose often 106 µM), without a hit: at the highest dose activity change, negative = inhibition, actives largely listed as inhibitors. 280,000 compounds, 0.065% hits. TRbeta-SRC2 peptide binding, fluorescence polarization; receptor liganded with 1 µM T3;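 further: plate controls were bound peptide for no effect and peptide without receptor for full effect; nearly all actives have a fitted effect of over 50% in size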
Target sequence (P10828 whole entry, looked up): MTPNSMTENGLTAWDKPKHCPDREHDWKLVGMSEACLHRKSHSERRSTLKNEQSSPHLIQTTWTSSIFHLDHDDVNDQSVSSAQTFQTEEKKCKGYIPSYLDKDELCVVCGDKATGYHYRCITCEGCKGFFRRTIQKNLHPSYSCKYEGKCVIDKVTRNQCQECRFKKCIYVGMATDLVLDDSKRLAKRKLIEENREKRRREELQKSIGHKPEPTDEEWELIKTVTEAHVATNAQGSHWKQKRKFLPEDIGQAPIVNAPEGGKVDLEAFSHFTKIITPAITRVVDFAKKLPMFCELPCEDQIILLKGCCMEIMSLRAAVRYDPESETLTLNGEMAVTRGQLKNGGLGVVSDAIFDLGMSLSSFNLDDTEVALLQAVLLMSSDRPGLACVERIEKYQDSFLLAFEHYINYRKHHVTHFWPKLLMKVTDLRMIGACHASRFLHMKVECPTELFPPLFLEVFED
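Binding of a 20-amino-acid Texas Red SRC2 peptide (20 nM) to TRb ligand-binding domain (0.6 uM) with agonist T3 at 1 uM was followed by fluorescence polarization after a 5 hr room-temperature incubation.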
TexasRed fluor: Texas Red fluorescence interference in TRb-SRC2 counter-screen; TRb/SRC2 Texas Red total fluorescence interference; Potency, µM (top dose mostly 106 µM), inactives show top-dose fluorescence change, negative = quenching; 280,000 compounds, 0.29% hits; active means well fitted curve in either direction with a large enough effect; inconclusive means small, poorly fitted or top-dose-only effect
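Human TRb ligand-binding domain at 0.6 uM with 20 nM Texas Red SRC2 peptide in Tris buffer containing 1 uM T3 and 5% DMSO, incubated with compound 5 h at ambient temperature. Total fluorescence (555/632 nm) calculated as parallel + 2 × perpendicular.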
Tau fibril ThT: tau fibrillization inhibition (ThT binding) | P10636 | recombinant tau K18 P301L, heparin-induced fibrillization, ThT fluorescence | Potency, µM (top dose mostly 57.4 µM), for the others: top-dose activity, negative = inhibition, hits mostly inhibitors | 270,000 compounds, 2.1% hits | AID 1460; further: nearly all actives have a fitted effect of over 55% in size
Target sequence (P10636 561-689 P618L limits assumed): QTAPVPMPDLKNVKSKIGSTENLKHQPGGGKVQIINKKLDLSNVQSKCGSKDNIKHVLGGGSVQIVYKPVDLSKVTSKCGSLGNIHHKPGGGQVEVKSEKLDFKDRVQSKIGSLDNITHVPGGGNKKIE
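Heparin-induced (20 uM) aggregation of recombinant human K18 P301L tau, 15 uM unlabeled with 0.24 uM labeled, pH 7 acetate buffer, 6 hr at 37 C with compound. Fibrils quantified by 30 uM ThT fluorescence after 1 hr ambient incubation.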
Tau fluor cs: counter-screen for tau fibril formation inhibitors; 280,000 compounds, 0.93% hits; Potency, µM (series often up to 57.7 µM), for the others: at the top dose activity change, negative = decrease; tau K18 P301L (four-repeat tau fragment) Alexa594 fluorescence, heparin fibrillization; further: nearly all actives have a fitted effect of over 55% in size
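Human K18 P301L tau (15 uM unlabeled plus 0.24 uM Alexa 594-labeled, final) in 100 mM sodium acetate pH 7 was mixed with compound and 20 uM heparin and incubated 6 hr at 37 C.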
Tau fibril FP: tau fibrillization inhibition (FP); P10636; K18 P301L tau heparin fibrillization, Alexa594 FP, 6 h; Potency, µM (doses to about 57.7 µM), for the others: at the top dose activity, negative = inhibition, actives largely listed as inhibitors; 280,000 compounds, 0.39% hits; further: nearly all actives have a fitted effect of over 55% in size
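Steps: dispense K18 P301L tau (15 uM plus 0.24 uM Alexa 594 tracer, final) in pH 7 sodium acetate; add compound; add heparin (20 uM final); incubate 6 hr, 37 C; add ThT (30 uM final); after 1 hr ambient, read FP.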
GoLoco inh red: inhibitors of human Gai1-RGS12 GoLoco interaction (red fluorophore); AID 880; 230,000 compounds, 0.44% hits; Potency, µM (top dose mostly 61.6 µM), for the others: at the highest dose activity, negative = inhibition, usual class: inhibitors; Gai1:RGS12 GoLoco peptide FP, rhodamine, 10 min; P63096; active means well fitted inhibition curve with a large enough effect, not every such curve was filed as active; inactive means no such curve, though single readings can be large or run the other way; further: nearly all actives have a fitted effect of over 30% in size
An asterisk follows results filed as active; ? = inconclusive; / = not tested or not shown; ! = a repeat was not active; [ ] = remark or other dose. Unless noted, the call rests on the fitted dose curve; in most records, active means well fitted curve in the direction sought with a large enough effect; inconclusive means small, poorly fitted or top-dose-only effect, or another doubt; inactive means no such curve, though single readings can be large; an effect the other way counts as inactive or inconclusive. Unless noted, on the % scale 0 is the no-effect control and ±100 the full control effect; potency means the concentration at half of the fitted maximal effect.

SMILES | TRb SRC2 PPI | TexasRed fluor | Tau fibril ThT | Tau fluor cs | Tau fibril FP | GoLoco inh red
O=C1O/C(=C/Br)CCC1c1cccc2ccccc12 (stereo unspecified) | -1% | -2% | 18µM* | ? | ? | -9%
Cc1cc(SCC(=O)c2ccc3c(c2)OCO3)nc2ccccc12 | 7% | 6% | ? | ? | -13% | 38%
COc1ccccc1CNc1nc(-c2ccco2)nn1S(=O)(=O)c1ccc2ccccc2c1 | -6% | 1122µM*[quencher] | -6% | -29% | ? | /
O=C(/C=C/c1ccco1)NC(=S)Nc1ccccc1O | 1% | -1% | 22µM* | ? | -20% | 17%
Cc1cccc(NC(=O)CCS(=O)(=O)c2cccc3nsnc23)c1C | 1% | 0% | 20µM* | -22% | ? | 3%
CC(C)=CC[C@@H](O)C1=CC(=O)c2c(O)ccc(O)c2C1=O | -3% | 28µM*[quencher] | 4.5µM* | ? | 13µM* | -18%
O=C(Nc1cccc(Cl)c1)Nc1sccc1-c1nc2ccccc2s1 | 6% | 6% | ? | 14µM*[quencher] | ? | 44%
C=C(C)C(=O)OCCCCCCCCCCCC | -2%[201 µM] | -2%[201 µM] | / | / | / | /
CCc1cc(-c2n[nH]c(C)c2-c2nc3ccccc3n2C)c(O)cc1O | -3% | -5% | -4% | -25% | 9% | 9%
CCC(=O)N1C2=C(c3ccccc3[C@@H]1CC(=O)Nc1ccc3ccccc3c1)[C@@H]1C(=O)N(c3ccccc3)C(=O)[C@@H]1[C@H](C)C2 | -6%[11.2 µM] | 1%[11.2 µM] | -9%[11.5 µM] | -15%[11.6 µM] | -5%[11.6 µM] | -6%[14.2 µM]
Cc1cccc(C2=NN(c3ccccc3)[C@H](CO)[C@H]2c2ccc(F)cc2)c1 | 5% | 0% | ? | 32µM*[quencher] | ? | 21%[88.7 µM]
O=S(=O)(Nc1ccc(Br)cc1)c1ccc2nc(-c3ccccc3)[nH]c2c1 | 4% | -1% | 16% | ? | 16µM* | /
C=CCc1cccc(CNc2nc3ccccc3n2CC)c1O | -18% | -2% | -17% | 18µM*[quencher] | 14% | -6%
COc1cc2oc(=O)c3c4c(cc5ccc(c1CCN(C)C)c2c53)OCO4 | -5% | -3% | -15% | -11% | 9% | 1%
CC(=O)c1ccc(N2CCN(C(=O)Nc3ccc(C(C)C)cc3)CC2)cc1 | -2% | 0.032µM*![quencher] | ? | ? | -6% | 0%
Nc1ccccc1NC(=O)c1ccc(CNC(=O)OCc2cccnc2)cc1 | 0% | -2% | / | / | / | /
Nc1c(C(=O)NC2CC2)sc2nc3c(c(-c4ccco4)c12)CC/C3=C/c1ccco1 | -2% | 2% | 8.9µM* | ? | ? | 53%
COc1ccc(C2=CC3=C(Br)C(=O)C(C)(O)C(=O)C3=CO2)cc1 (stereo unspecified) | 8% | -2% | 18µM*! | ? | ? | 6%
COc1cccc(CS(=O)(=O)c2nnnn2CC(C)C)c1 | 8% | 0% | 2% | 3% | 7% | -3%
CC(C)(C)c1ccc(/C=N/N2CCN(c3ccccn3)CC2)cc1 | 2% | -3% | ? | -25% | 1% | -5%
NC(N)=Nc1ccc(-c2ccc(N=C(N)N)cc2)cc1 | / | / | / | / | / | -4%[14.2 µM]
CC[C@H](C)[C@H](NC(=O)CNC(=O)[C@H](CCCNC(=N)N)NC(=O)CNC(=O)[C@@H](NC(=O)[C@H](Cc1ccc(O)cc1)NC(=O)[C@H](Cc1c[nH]c2ccccc12)NC(=O)[C@H](C)NC(=O)[C@@H]1CCCN1C(=O)[C@H](CC(N)=O)NC(=O)[C@@H](NC(=O)[C@H](CC(=O)O)NC(=O)[C@@H]1CCCN1C(=O)[C@@H](N)[C@@H](C)O)[C@@H](C)CC)[C@@H](C)O)C(=O)N[C@@H](CCCNC(=N)N)C(=O)N1CCC[C@H]1C(=O)N[C@H](C(=O)NCC(=O)N[C@@H](CCCNC(=N)N)C(=O)N[C@@H](Cc1ccccc1)C(N)=O)C(C)C | -4% | -8% | / | / | / | /
CO[C@@H]1/C=C\CC(=O)N2CCC[C@@H]2C(=O)OC[C@@H](C)C(=O)OC[C@H]1C | -1%[11.2 µM] | -21%[11.2 µM] | -4%[11.5 µM] | -5%[11.6 µM] | -2%[11.6 µM] | /
Oc1ccc(N=Nc2cccc(Cl)c2)cc1C=Nc1ccc(N2CCOCC2)cc1 | -10% | -8% | ? | -15% | -7% | 71%
O=c1c2ccccc2sn1-c1ccccc1 | -11% | -2% | 11µM* | -30% | ? | 18µM*
SMILES | TRb SRC2 PPI | TexasRed fluor | Tau fibril ThT | Tau fluor cs | Tau fibril FP | GoLoco inh red
CCc1ccc(NC(=O)C(=O)NCC(c2cccnc2)N2CCc3ccccc3C2)cc1 (stereo unspecified) | -11% | ? | ? | ? | -10% | /
CCOc1ccc(-c2c(C)nn3c(C)c(C(=O)NCCc4ccc(Cl)cc4)cnc23)cc1OCC | 1% | -12% | ? | -24% | 6% | /
Cc1cccc(C2=NN(c3ccc(Br)cc3)[C@@H](C(=O)N3CCOC3=O)[C@@H]2c2ccc(Cl)cc2)c1 | -1% | 0% | -3% | ? | -7% | -140%
Cc1ccc(/C=c2/sc3nnc(-c4ccccc4Cl)n3c2=O)o1 | -2% | -3% | ? | -20% | 2% | 68%
CC(=O)Nc1ccc(NC(=O)/C=C/c2cccc(C(F)(F)F)c2)cc1 | ? | 3.2µM*[quencher] | 6% | 2% | 5% | -12%
Cc1cn([C@H]2C[C@@H](N=[N+]=[N-])[C@@H](CO)O2)c(=O)[nH]c1=O | -2% | -1% | 0% | 7% | 5% | 1%
CC(C)N1CCC2(CC1)C(C#N)=C(N)NC(S)=C2C#N | 18% | -5% | 20µM* | ? | ? | /
CCOC(=O)CCN1C(=O)[C@H]2[C@H]3[C@H](O)[C@H](O)C/C(=N/NC(=O)OCc4ccccc4)[C@H]3CC[C@@H]2C1=O | 1%[11.2 µM] | 1%[11.2 µM] | -9%[11.5 µM] | -2%[11.6 µM] | 4%[11.6 µM] | /
CCc1cc(SC#N)cc(CC)c1NC(=O)CCl | -2% | 0% | 3.5µM* | -27% | 7.1µM* | -16%
CN1c2cccc3cccc(c23)N(C)C1(C)C | -24% | 1% | ? | ? | -6% | -26%
COc1ccc(-c2csc(Nc3ccccc3)n2)cc1 | 0% | -4% | ? | 28µM*[quencher] | 6% | -3%

Compound activity deposited in PubChem by National Center for Advancing Translational Sciences (NCATS).
